Screening data: PubChem, several laboratories
Rows were chosen to be rich in hits. Some 2.5% of all compounds tested hit in one or more screens of this group.
UBC13 polyUb: UBC13 polyubiquitin chain formation inhibitors, primary screen, biochemical, TR-FRET, uHTS | AID 485273, 2010 | 330,000 tested, 0.47% active | inhibition, % at 20 µM | Ubiquitin-conjugating enzyme E2 N (Homo sapiens), P61088; in the data active = inhibition above about 45%, passing the limit was not always enough
Rce1 inhib: yeast Rce1p protease inhibitors, primary screen, biochemical, fluorescence, cell-free homogeneous | CAAX prenyl protease 2 (Saccharomyces cerevisiae (strain ATCC 204508 / S288c)), Q03530 | yeast membranes, quenched prenylated peptide cleavage fluorescence | calls only | 290,000 tested, 0.27% active | AID 2563, 2010;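 active = fall in fluorescence gain of 50% or more versus controls, with final raw signal at or below 3038400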;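 note: plate controls were neutral control wells for no effect and wells lacking membranes for full effect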
Target sequence (Q03530 whole entry, looked up): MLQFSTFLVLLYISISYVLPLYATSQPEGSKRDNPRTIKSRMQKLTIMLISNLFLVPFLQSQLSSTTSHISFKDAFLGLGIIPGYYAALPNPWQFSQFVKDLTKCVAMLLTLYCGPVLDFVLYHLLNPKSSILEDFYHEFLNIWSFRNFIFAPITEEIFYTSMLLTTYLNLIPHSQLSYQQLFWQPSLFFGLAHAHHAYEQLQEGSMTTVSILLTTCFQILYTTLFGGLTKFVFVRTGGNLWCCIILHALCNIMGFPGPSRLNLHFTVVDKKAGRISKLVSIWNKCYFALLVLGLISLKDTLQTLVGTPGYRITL
MEKK2mut PB1 HTS: MEK5 binding signal on mutant MEKK2 PB1, primary screen, biochemical, multiplex bead flow cytometry, Alexa488-MEK5. Alexa488-MEK5 binding to MEKK2 mutant. percent response, % at 10 µM. 290,000 tested, 0.35% active; in the data active = percent response above about 24%, passing the limit was not always enough
MEKK3 PB1 HTS: modulators of MEKK3-MEK5 PB1 binding, primary screen, biochemical, wildtype MEKK3, multiplex bead flow cytometry, Alexa488-MEK5. 290,000 tested, 1.4% active. binding response (% of control), % at 10 µM. bead-based flow cytometry, Alexa488-MEK5 binding to MEKK3; actives lie on both sides; 0 = blocked by unlabeled MEK5, 100 = vehicle;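 active = binding response more than 3 SD above or below the average of its plate-row segment, actives on both sides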;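 note: Alexa488 bead fluorescence after subtracting the streptavidin-only scavenger bead signal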
MEKK2wt PB1 HTS: modulators of MEK5 binding to wildtype MEKK2, primary screen, biochemical, multiplex bead flow cytometry, Alexa488-MEK5; Mitogen-activated protein kinase kinase kinase 2 (Homo sapiens), Q9Y2U5; Alexa488-MEK5 binding to MEKK2 WT; actives lie on both sides; binding response (% of control), % at 10 µM; 290,000 tested, 1.1% active; AID 1531, 2009; in the data active = binding response below about 67% or above about 130%
Casp3 counter: CASP3 inhibitor validation, counterassay for project on UBE2N polyubiquitination blockers, biochemical, one dose; shares compounds with UBC13 polyUb; Recombinant caspase-3, Caspase-Glo 3/7 luminescence, 60 min; inhibition, % at 20 µM; 1,400 tested, 4% active;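 active = mean inhibition across replicates above about 26%, limit read from the data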;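 note: plate controls were DMSO with caspase-3 for no effect and DMSO wells lacking enzyme for full effect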
UBC13 conf: UBC13 polyubiquitination inhibitors, single-point retest, confirmation, biochemical, TR-FRET, single concentration | shares compounds with UBC13 polyUb | inhibition, % at 10 µM | 1,400 tested, 68% active; in the data active = inhibition above about 45%
An asterisk follows results filed as active; i = inactive; u = inconclusive; x = not tested or not shown.

SMILES	UBC13 polyUb	Rce1 inhib	MEKK2mut PB1 HTS	MEKK3 PB1 HTS	MEKK2wt PB1 HTS	Casp3 counter	UBC13 conf
Cc1c(C(=O)Nc2ccc(S(=O)(=O)N(C)C3CCN(C)CC3)cc2)oc2ccccc12	56*	x	x	x	x	-2	34
CC1CCN(CCCNC(=O)c2ccc3c(=O)n(Cc4ccc(Cl)cc4)c(=S)[nH]c3c2)CC1	53*	i	0	100	118	2	73*
CCCCCCCCCCCCCCCC[N+](C)(C)CCN(Cc1ccc(OC)cc1)c1ncccn1	119*	x	x	x	x	0	124*
O=C(NN1C(=O)CSC1=S)C(=O)NN1C(=O)CSC1=S	47*	i	-5	100	97	8	29
O=C(CCSc1nc(-c2ccc3c(c2)OCO3)cc(C(F)(F)F)n1)NCc1ccccc1	u	i	2	106	99	x	x
O=C(c1c[nH]c2ccccc2c1=O)N1CCCCCC1	-10	i	-4	98	98	x	x
O=C(Nc1ccc2nc(-c3ccc(Br)o3)[nH]c2c1)c1ccco1	-17	i	22	107	104	x	x
COc1ccc(C(=O)NCC(=O)NCc2ccncc2)cc1	6	x	x	x	x	x	x
CCOC(=O)/C(=C\c1cccc(O)c1)c1nc2sc(C)c(C)c2c(=O)[nH]1	67*	i	-2	102	98	-1	66*
COc1ccc(C(CC(=O)NCc2ccccc2)Sc2n[nH]c(-c3ccccc3)n2)cc1 (stereo unspecified)	-21	i	13	98	119	x	x
O=C(NCCCN1CCCCC1)C1CCN(c2ncnc3c2nc2n3CCCCC2)CC1	73*	i	2	97	102	-1	86*
C#CCOCCOCCOCCNc1nc(N2CCN(C(=O)CCCCCCCCCCNC(=O)Cn3cc(C[C@@H](C)O)nn3)CC2)nc(N2CCN(C(=O)CCCCCCCCCCNC(=O)[C@@H]([C@H](C)CC)n3cc(CCCCCN)nn3)CC2)n1	120*	x	x	x	x	0	121*
CCOC(=O)C1=C(c2ccccc2)O/C(=C(\C(=O)OC)C(F)(F)F)S1	51*	i	6	103	105	1	44
COc1ccc(C(=O)Nn2c(SCC(=O)NCC3CCCO3)nc3ccccc3c2=O)cc1 (stereo unspecified)	58*	x	7	117	128	71*	48*
CCCCN(CC)S(=O)(=O)c1ccc(C(=O)N(CCCN(C)C)c2nc3cc(C)cc(C)c3s2)cc1	80*	i	6	145*	162*	0	102*
COc1ccc(/C=C2\SC(=O)N(CC(=O)NC3CCS(=O)(=O)C3)C2=O)cc1 (stereo unspecified)	-6	i	-4	100	96	x	x
COc1cccc(-c2sc3ccccc3c2-c2ccc(OCCN(C)C)cc2)c1	80*	x	x	x	x	-2	79*
Cc1ccc([N+](=O)[O-])cc1NC(=O)c1c(-c2ccccc2)noc1C	4	x	4	98	101	x	x
CCn1c(=O)n(CC)c2cc(N3CCCC3)c(NC(=O)c3c(F)cccc3F)cc21	-3	i	6	102	105	x	x
COc1ccccc1C1c2ccc3ccccc3c2Oc2ncn(CCCO)c(=N)c21 (stereo unspecified)	31	i	6	100	121	x	x
COC(=O)c1cc(NC(=O)c2cccc(C(F)(F)F)c2)c(=O)oc1C	3	i	1	110	103	x	x
Cc1cccc2sc(NC(=O)CN3C(=O)NC4(CCCC4)C3=O)nc12	2	i	-6	97	95	x	x
Cc1cc(C)cc(-c2nnc(SCC(=O)c3c(N)n(C4CC4)c(=O)[nH]c3=O)o2)c1	-2	x	x	x	x	x	x
Oc1cccc(NC(=S)N=Nc2c(O)[nH]c3ccc(Br)cc23)c1	86*	i	-3	90	77	3	u
